Here are results for 42 compounds from PubChem BioAssay AID1779 (Sanford-Burnham Center for Chemical Genomics, 2009).

The inhibition is the drop in the measured response relative to a control, in per cent.

Out of some 290,000 compounds screened, about 160 (0.055%) were called active. For the sample, actives were picked, then their nearest neighbours and some compounds at random. Unmarked numbers belong to inactive results. Rule as the data show it: active = inhibition above about 50%; inactive = the rest.

For this assay, the target named is Tyrosine-protein phosphatase non-receptor type 22 (Homo sapiens) (UniProt Q9Y2R2). As to the kind of experiment: inhibitors of LYP phosphatase, biochemical, fluorescence intensity, uHTS (AID 1779).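 Also: plate controls were vehicle with enzyme for no effect and no enzyme for full effect.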 Particulars: recombinant LYP phosphatase, at 11.5 µM, active compounds read high.
Tyrosine-protein phosphatase non-receptor type 22 (Homo sapiens), sequence (Q9Y2R2 whole entry, looked up): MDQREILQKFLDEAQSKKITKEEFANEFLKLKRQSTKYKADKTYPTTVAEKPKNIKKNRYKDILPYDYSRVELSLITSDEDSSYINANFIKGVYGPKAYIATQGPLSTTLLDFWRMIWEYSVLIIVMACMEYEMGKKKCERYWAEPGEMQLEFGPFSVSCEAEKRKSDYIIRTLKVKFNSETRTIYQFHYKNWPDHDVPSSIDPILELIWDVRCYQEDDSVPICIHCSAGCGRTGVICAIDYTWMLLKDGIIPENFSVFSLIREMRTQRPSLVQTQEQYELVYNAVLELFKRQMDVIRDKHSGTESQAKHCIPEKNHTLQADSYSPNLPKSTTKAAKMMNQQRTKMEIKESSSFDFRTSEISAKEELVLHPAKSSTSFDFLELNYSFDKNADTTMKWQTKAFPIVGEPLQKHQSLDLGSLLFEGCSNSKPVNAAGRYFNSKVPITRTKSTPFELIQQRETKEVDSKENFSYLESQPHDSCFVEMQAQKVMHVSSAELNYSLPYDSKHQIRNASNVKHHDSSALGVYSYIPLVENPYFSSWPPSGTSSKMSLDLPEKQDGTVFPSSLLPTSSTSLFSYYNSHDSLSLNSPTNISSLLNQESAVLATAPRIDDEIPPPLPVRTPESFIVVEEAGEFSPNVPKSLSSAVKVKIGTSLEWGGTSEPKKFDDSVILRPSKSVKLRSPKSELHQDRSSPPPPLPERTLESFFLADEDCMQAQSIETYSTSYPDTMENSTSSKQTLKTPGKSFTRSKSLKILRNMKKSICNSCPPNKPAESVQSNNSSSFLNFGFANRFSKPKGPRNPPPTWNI
For `Cc1ccc2c(c1)N(C(=O)CCC(=O)NCc1ccccc1)CC(C)O2` (configuration not stated), the inhibition was -6.7%.

In the case of `Cc1ccccc1OCC(=O)N/N=C/c1ccco1`, the inhibition was -3.4%.

As for `CCOC(=O)C1=NN(C(=O)c2cccc(Br)c2)C(O)(C(C)(C)C)C1` (configuration not stated), the inhibition is -3.2%.

For `O=C(CCCCn1c(=O)c2ccccc2n(Cc2ccccc2)c1=O)NC1CCN(Cc2ccccc2)CC1`, the inhibition was -1.4%.

As for `CCOC(=O)c1ccc(NC(=S)NC(=O)COc2ccccc2)cc1`, the inhibition was 69.2% (active).

Consider `CC1Cc2ccccc2N1C(=O)CCn1c(=O)oc2ccccc21` (configuration not stated), for which the inhibition was 5.2%.

`CCN(CC)CCN(Cc1cc2cc3c(cc2[nH]c1=O)OCCO3)C(=S)NCCCOC`: the inhibition was -16.1%.

As for `CC(=O)c1ccc2c(c1)C1C=CCC1C(C(=O)O)N2` (configuration not stated), the inhibition is 3.3%.

In the case of `COc1cccc(C(=O)NNC(=O)C(=O)N2CCCCC2)c1`, the inhibition is -8.5%.

Turning to `N#C/C(=C\c1ccc(OCc2ccc(F)cc2)cc1)C(=O)Nc1cccc(C(=O)O)c1`, the inhibition is 5.5%.

Take `CS(=O)(=O)N1CCN(C(=O)c2ccncc2)CC1`: the inhibition is -7.1%.

In the case of `COc1ccc(/C=N/NC(=O)COc2ccc3ccccc3c2)c(C(=O)O)c1OC`, the inhibition was -2.9%.

As to `CC(C)CCNC(=O)c1ccc2c(SCC(=O)O)c3c(nc2c1)CCC3`, the inhibition is -1.8%.

For the compound `O=C(COC(=O)c1ccccc1F)c1ccc(-n2nncc2-c2ccco2)cc1`, the inhibition was -3.3%.

On to `CS(=O)(=O)N1CCc2ccc(NC(=O)C3CCCO3)cc2C1` (configuration not stated), for which the inhibition was 73.9% (active).

As to `Cc1cc2ncc(Cl)nc2cc1C`, the inhibition was 59.3% (active).

As for `CC(C)C(OC(=O)c1cc2occc2n1C)C(=O)NCc1ccc2c(c1)OCO2` (configuration not stated), the inhibition was 3.8%.

Regarding `CCn1cc(C(=O)NCCCN(CC(C)C)CC(C)C)c(=O)c2cc(S(=O)(=O)N(C)C3CCCCC3)ccc21`, the inhibition was -0.6%.

`CCCc1cc(-c2n[nH]c(=S)n2CC(C)C)cs1`: the inhibition is 58.3% (active).

`O=C(Cc1ccc([N+](=O)[O-])cc1)N1CCN(c2ccc([N+](=O)[O-])cc2)CC1`: the inhibition was -5.9%.

For `CC(=O)Nc1ccc(S(=O)(=O)NNC(=O)COc2ccc(C(C)(C)C)cc2)cc1`, the inhibition was -2.6%.

With `O=[N+]([O-])c1cc(Br)cc(/C=N/n2cnnc2)c1O`, the inhibition is 76.8% (active).

For the compound `CCNC(=S)N/N=C(\C)c1ccc2ccccc2c1OC(F)F`, the inhibition was 4%.

As for `Cc1ccc(S(=O)(=O)c2nc(-c3ccccc3)oc2NCCCN2CCOCC2)cc1`, the inhibition was 3.6%.

As for `O=C(N/N=C/c1ccccn1)c1ccc(Cl)cc1`, the inhibition was -5.3%.

Consider `CCOc1ccc(NC(=O)CN(c2ccc(C)cc2)S(=O)(=O)c2c(C)nn(C)c2C)cc1`, for which the inhibition is -8.4%.

For `COc1ccc(C2CC(c3ccc(Br)cc3)=NN2C(=O)CCC(=O)O)cc1OC` (configuration not stated), the inhibition is -7.6%.

As for `CCc1nnc(NS(=O)(=O)c2ccc(NC(=O)c3cc4ccccc4oc3=O)cc2)s1`, the inhibition is 1.9%.

On to `Cc1ccc(NC(=O)COC(=O)c2cc(-c3cccs3)nn2-c2ccccc2)cc1[N+](=O)[O-]`, for which the inhibition is 74.9% (active).

As for `O=C(O)c1ccccc1NC(=O)c1cc(-c2ccccc2)nc2ccccc12`, the inhibition is -12.6%.

Turning to `CN(C(=O)COc1cc(C(F)(F)F)nn1C)c1ccccc1`, the inhibition is -13.5%.

For the compound `CC(=O)Nc1cccc(NC(=O)c2c(-c3ccccc3Cl)noc2C)c1`, the inhibition is -3.7%.

`COc1cc(/C=C/C(=O)OCC(=O)c2c(N)n(C)c(=O)n(C)c2=O)ccc1O`: the inhibition was 2.2%.

Regarding `Cc1nnc(SCc2cccs2)[nH]c1=O`, the inhibition was -5.9%.

On to `COc1ccc(C2SCC(=O)N2CCCN(C)C)cc1` (configuration not stated), for which the inhibition was 50.7% (active).

For the compound `CCOC(=O)c1ccc(N2C(=O)C3C(/C=C/c4ccccc4)OC4(C(=O)c5ccccc5C4=O)C3C2=O)cc1` (configuration not stated), the inhibition is 7.3%.

As to `COc1cc(/C=C2/SC(=S)N(CCC(=O)Nc3ccc(C(=O)O)cc3)C2=O)cc(OC)c1OC`, the inhibition was -0.9%.

`CN1CCN(C(=O)c2cc3cc(F)ccc3[nH]2)CC1`: the inhibition was -9.9%.

Take `Cc1c(-n2c(=S)[nH]c3ccccc3c2=O)c(=O)n(-c2ccccc2)n1C`: the inhibition is -7.5%.

On to `CCn1cc(Br)c(C(=O)NC(=S)Nc2ccc(C(=O)OC)cc2)n1`, for which the inhibition is 65.2% (active).

With `O=C(NCc1ccco1)c1ccc2ccccc2n1`, the inhibition was 56.3% (active).

Turning to `Cc1ccc(C(=O)N2CCN(S(=O)(=O)N3CCCCC3)CC2)cc1`, the inhibition was -11.4%.
